Reference: PubChem BioAssay
A number with no mark means an inactive call. For some of these results: Entries with a potency or affinity are not part of this list. Active and inactive are the calls of the source. Unless noted, no rule for the calls is given here.

Columns and labels:
[1] = antimalarial activity against Dd2 strain (AID 2302;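 active = growth inhibition above 50% at the single 2 µM test dose, taken to imply half-maximal potency below 2 µM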;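 also: 0% = DMSO untreated growth and 100% = chloroquine plus artemisinin killed control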); details: P. falciparum Dd2 in RBCs, LDH growth readout, 72 h; at 2 µM; active compounds read high
[2] = human hepatoma cell viability loss – ATP luminescence, cytotoxicity control for P. falciparum antimalarial project, primary screen (AID 2303;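 active = inhibition above 50%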;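 also: 0% = DMSO wells and 100% = digitonin-killed cells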); details: HepG2 viability, 24-48 h, at 10 µM, active compounds read high
[3] = molecular target: L-lactate dehydrogenase (Plasmodium falciparum (isolate CDC / Honduras)) (UniProt Q27743); assay: PfLDH activity inhibition – cell lysate, 3D7 strain, counter-screen for P. falciparum growth inhibition project (AID 2304);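 also: 0% = vehicle and 100% = reference inhibitor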; details: P. falciparum 3D7 crude extract, LDH APAD/NBT absorbance; at 2 µM; active compounds read high
[4] = inhibition of 3D7 malaria parasite growth – strain 3D7 (AID 2306);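 also: 0% = DMSO wells and 100% = chloroquine plus artemisinin control wells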; details: P. falciparum 3D7 erythrocytic growth, LDH absorbance, 72 h; at 2 µM; active compounds read high
[5] = molecular target: Calcium-dependent protein kinase 1 (Plasmodium falciparum (isolate 3D7)) (UniProt P62344); assay: PfCDPK1 kinase inhibitors, biochemical, TCAMS library (AID 1159585; cut-off not given, nearly all actives have IC50 up to about 0.98 µM;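 also: inhibitors leave more ATP so luminescence rises with inhibition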); details: recombinant PfCDPK1, Kinase-Glo ATP depletion luminescence
[6] = molecular target: Plasmodium falciparum protein kinase 6 (PK6, PF3D7_1337100) (UniProt Q8IDW1); assay: PfPK6 kinase inhibitors, biochemical, TCAMS library (AID 1159586); details: recombinant PfPK6, Kinase-Glo ATP depletion luminescence
[7] = molecular target: Protein kinase 7 (PK7), Plasmodium falciparum 3D7 (PF3D7_0213400) (UniProt Q7YTF7); assay: inhibition of Plasmodium PK7 catalytic activity – biochemical, TCAMS antimalarial set, Kinase-Glo luminescence (AID 1159587); details: recombinant PfPK7, Kinase-Glo ATP depletion luminescence
[8] = molecular target: Calcium-dependent protein kinase 4 (Plasmodium falciparum (isolate 3D7)) (UniProt Q8IBS5); assay: PfCDPK4 kinase inhibitors, biochemical, TCAMS library (AID 1159588; cut-off not given, nearly all actives have IC50 up to about 0.91 µM); details: recombinant PfCDPK4, Kinase-Glo ATP depletion luminescence
Sequence of Calcium-dependent protein kinase 4 (Plasmodium falciparum (isolate 3D7)) (Q8IBS5 whole entry, looked up): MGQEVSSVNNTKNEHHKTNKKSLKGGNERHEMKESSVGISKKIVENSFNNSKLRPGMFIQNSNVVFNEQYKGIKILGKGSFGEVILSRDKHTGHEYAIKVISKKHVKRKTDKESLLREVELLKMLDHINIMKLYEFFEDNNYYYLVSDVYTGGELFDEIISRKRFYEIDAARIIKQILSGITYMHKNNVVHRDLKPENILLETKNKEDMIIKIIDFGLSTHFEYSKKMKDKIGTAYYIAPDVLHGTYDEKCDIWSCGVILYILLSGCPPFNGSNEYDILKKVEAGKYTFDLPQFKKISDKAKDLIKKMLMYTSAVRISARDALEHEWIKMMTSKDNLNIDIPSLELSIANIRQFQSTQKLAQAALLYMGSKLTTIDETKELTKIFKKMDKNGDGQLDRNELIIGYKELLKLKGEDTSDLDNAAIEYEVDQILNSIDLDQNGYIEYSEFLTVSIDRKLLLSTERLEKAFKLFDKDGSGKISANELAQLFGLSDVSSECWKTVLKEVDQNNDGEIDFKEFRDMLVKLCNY

Sequence of L-lactate dehydrogenase (Plasmodium falciparum (isolate CDC / Honduras)) (Q27743 whole entry, looked up): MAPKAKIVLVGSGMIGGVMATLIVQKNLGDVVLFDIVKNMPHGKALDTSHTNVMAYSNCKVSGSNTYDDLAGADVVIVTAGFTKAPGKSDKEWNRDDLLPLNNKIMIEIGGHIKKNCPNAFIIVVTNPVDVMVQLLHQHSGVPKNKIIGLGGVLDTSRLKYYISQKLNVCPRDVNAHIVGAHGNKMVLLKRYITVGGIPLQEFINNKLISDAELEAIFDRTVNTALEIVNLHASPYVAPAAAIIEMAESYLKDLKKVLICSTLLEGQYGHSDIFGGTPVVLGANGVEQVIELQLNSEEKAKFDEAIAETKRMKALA
Sequence of Calcium-dependent protein kinase 1 (Plasmodium falciparum (isolate 3D7)) (P62344 whole entry, looked up): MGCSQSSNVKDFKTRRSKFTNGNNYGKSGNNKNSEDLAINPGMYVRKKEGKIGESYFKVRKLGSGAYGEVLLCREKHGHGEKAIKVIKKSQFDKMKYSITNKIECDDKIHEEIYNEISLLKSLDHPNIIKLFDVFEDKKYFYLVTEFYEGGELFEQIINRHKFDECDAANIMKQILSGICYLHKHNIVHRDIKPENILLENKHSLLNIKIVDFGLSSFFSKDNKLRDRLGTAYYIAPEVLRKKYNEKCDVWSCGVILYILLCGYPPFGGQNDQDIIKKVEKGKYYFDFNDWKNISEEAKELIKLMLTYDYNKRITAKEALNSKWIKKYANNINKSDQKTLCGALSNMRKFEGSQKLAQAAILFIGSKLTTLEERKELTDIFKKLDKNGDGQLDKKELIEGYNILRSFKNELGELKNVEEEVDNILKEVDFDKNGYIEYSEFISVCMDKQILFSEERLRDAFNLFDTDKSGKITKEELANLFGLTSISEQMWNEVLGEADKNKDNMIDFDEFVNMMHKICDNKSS
Sequence of Protein kinase 7 (PK7), Plasmodium falciparum 3D7 (PF3D7_0213400) (Q7YTF7 1-343): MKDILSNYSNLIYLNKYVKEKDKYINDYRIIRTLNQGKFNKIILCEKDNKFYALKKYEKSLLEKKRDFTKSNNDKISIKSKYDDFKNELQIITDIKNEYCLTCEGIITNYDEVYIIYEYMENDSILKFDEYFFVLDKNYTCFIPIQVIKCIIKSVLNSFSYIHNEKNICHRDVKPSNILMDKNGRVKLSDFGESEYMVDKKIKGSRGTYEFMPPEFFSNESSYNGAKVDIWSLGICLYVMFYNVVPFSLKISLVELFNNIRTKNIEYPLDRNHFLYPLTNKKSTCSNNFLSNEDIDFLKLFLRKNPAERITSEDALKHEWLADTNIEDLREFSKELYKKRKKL
Sequence of Plasmodium falciparum protein kinase 6 (PK6, PF3D7_1337100) (Q8IDW1 1-305): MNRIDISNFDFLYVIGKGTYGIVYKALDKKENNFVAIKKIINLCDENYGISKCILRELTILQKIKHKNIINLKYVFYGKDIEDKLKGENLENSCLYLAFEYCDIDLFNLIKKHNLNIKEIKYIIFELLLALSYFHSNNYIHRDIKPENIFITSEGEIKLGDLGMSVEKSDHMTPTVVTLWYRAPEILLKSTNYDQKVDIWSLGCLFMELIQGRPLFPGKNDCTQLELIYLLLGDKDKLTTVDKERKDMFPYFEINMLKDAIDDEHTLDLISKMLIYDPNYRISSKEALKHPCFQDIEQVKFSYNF

Compound | growth inhibition [1] | inhibition [2] | inhibition [3] [%] | growth inhibition [4] | outcome [5] | outcome [6] | outcome [7] | outcome [8]
Cc1[nH]c2ccc(O)cc2c1C1CCN(CCCCCNC(=O)/C=C/c2ccc(Cl)c(Cl)c2)CC1 | 1% | 33% | 2 | 101% (active) | inactive | inactive | inactive | inactive
CCOc1cc(CC)ccc1C1CCN(CCN2CCC(CNC(=O)c3ccc(-c4ccc(C#N)cc4)cc3)CC2)CC1 | 100% (active) | 53% (active) | 5 | 89% (active) | inactive | inactive | inactive | inactive
COc1ccc(CCc2ccc(-c3c(C)[nH]c(C)c(Cl)c3=O)cc2)cc1 | 97% (active) | -3% | 3 | 98% (active) | inactive | inactive | inactive | inactive
CC1CN(c2ccc(C(=O)NCC3CC3)cc2NC(=O)OCc2ccccc2)CC(C)O1 (stereo not given) | 76% (active) | -5% | -2 | 91% (active) | inactive | inactive | inactive | inactive
O=c1[nH]c2ccc3[nH]cccc3c2c1C=Nc1ccc(N2CCN(CCO)CC2)cc1 | 55% (active) | 34% | -6 | 86% (active) | inactive | inactive | inactive | inactive
